CXXC DNA block: qHTS Fluorescence Polarization Assay for Inhibitors of MLL CXXC domain - DNA interaction; 290,000 tested, 0.037% active; Histone-lysine N-methyltransferase 2A (Homo sapiens), Q03164; MLL-CXXC / FITC-HOXA9 DNA fluorescence polarization; Potency, µM (titrated, usually from 115 µM), without a hit: top-dose activity change, negative = inhibition, hits mostly inhibitors; active means well fitted inhibition curve with a large enough effect in the polarisation, with a control signal flat, not every such curve was filed as active; inconclusive means small, poorly fitted or top-dose-only effect, or effect the other way, or a change in a side signal; inactive means no such curve, though single readings can be large or run the other way; the % refers to the polarisation; further: potency means the concentration at half of the fitted maximal effect
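Steps: dispense CXXC domain solution (7 uM) → pin compounds or unlabeled HOX-A9 DNA control → 5 min ambient → add FLSN-HOX-A9 solution (50 nM) → spin → 30 min ambient → fluorescence polarization. Tris pH 7.5/NaCl/DTT/BSA buffer.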
Epigenetic reg: Quantitative High-Throughput Screen for Regulators of Epigenetic Control; murine LDR cells, GFP reporter derepression, 30 h; Potency, µM (top dose mostly 53.9 µM), without a hit: at the top dose GFP activation, most hits filed as activators; 280,000 tested, 0.2% active; AID 1865, 2009; further: potency means the concentration at half of the fitted maximal effect; % of control where 0% means no effect; nearly all actives have a fitted effect of over 60% in size
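Readout is the number of GFP-expressing murine LDR cells, counted by cytometry following washing. Cells were treated with compound for 30 h at 37 C; the stably integrated CMV-GFP locus is normally silent.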
Menin MLL FP FL: qHTS Assay for Inhibitors Targeting the Menin-MLL Interaction in MLL Related Leukemias: Competition With Fluorescein Labeled MLL-derived Peptide; 290,000 tested, under 10 active; FP activity change, % at 61.4 µM; AID 1766, 2009; Fluorescence polarization, fluorescein-MLL peptide displacement from menin; active means well fitted curve in the direction sought with a large enough effect in the polarisation, not every such curve was filed as active; inconclusive means small, poorly fitted or top-dose-only effect, or effect the other way, or a change in a side signal; inactive means no such curve, though single readings can be large or run the other way; the % refers to the polarisation; further: % of control where 0% means no effect
Menin MLL FP TR: qHTS Assay for Inhibitors Targeting the Menin-MLL Interaction in MLL Related Leukemias: Competition With Texas Red Labeled MLL-derived Mutant Peptide | O00255 | AID 1768, 2009 | Menin + Texas Red MLL mutant peptide, fluorescence polarization | 270,000 tested, 0.23% active | Potency, µM (doses to about 61.6 µM), for inactives: at the top dose FP activity change, negative = inhibition, usual class: inhibitors; active means well fitted inhibition curve with a large enough effect in the polarisation, with a control signal flat, not every such curve was filed as active; inconclusive means small, poorly fitted or top-dose-only effect, or effect the other way, or a change in a side signal; inactive means no such curve, though single readings can be large or run the other way; the % refers to the polarisation; further: potency means the concentration at half of the fitted maximal effect; % of control where 0% means no effect
Target sequence (O00255 whole entry, looked up): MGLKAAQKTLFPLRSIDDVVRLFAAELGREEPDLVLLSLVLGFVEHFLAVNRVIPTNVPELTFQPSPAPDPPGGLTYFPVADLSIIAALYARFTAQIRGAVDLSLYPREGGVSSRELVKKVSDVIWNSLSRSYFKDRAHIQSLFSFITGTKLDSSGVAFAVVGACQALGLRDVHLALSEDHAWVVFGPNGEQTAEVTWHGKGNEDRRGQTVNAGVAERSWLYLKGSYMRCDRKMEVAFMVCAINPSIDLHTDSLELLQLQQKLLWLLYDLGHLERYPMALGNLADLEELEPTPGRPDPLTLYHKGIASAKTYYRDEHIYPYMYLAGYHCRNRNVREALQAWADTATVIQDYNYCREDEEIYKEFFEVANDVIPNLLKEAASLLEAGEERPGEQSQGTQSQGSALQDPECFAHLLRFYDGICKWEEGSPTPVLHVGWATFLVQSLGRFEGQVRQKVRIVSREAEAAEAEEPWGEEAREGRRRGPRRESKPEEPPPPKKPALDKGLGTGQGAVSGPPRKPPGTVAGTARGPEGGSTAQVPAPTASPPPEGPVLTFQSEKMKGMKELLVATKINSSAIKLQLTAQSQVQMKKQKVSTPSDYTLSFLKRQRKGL
Lamin A splicing: qHTS Assay for Modulators of Lamin A Splicing. 200,000 tested, 0.01% active. HeLa LMNA splicing GFP/RFP minigene ratio, 48 h. Potency, µM (series often up to 46.1 µM), inactives show at the top dose ratio change, negative = inhibition, usual class: inhibitors; active means well fitted inhibition curve with a large enough effect in the signal ratio, with a control signal flat, not every such curve was filed as active; inconclusive means small, poorly fitted or top-dose-only effect, or effect the other way, or a change in a side signal; the % refers to the signal ratio; further: potency means the concentration at half of the fitted maximal effect; on the % scale 0 is the no-effect control and ±100 the full control effect
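Read-out is the ratio of GFP to DsRed2 object intensity, acquired by 488 nm laser-scanning cytometry on HeLa lamin A-EGFP minigene reporter cells. Compound incubation 48 hrs at 37 °C in Opti-MEM with 2% FBS; DMSO 0.5% final.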
MLL CXXC Fl: qHTS Fluorescence Polarization (FP) Assay for Inhibitors of MLL CXXC domain - DNA interaction: Fluorescein FP; shares compounds with CXXC DNA block; MLL CXXC-DNA binding, fluorescein FP; Potency, µM (series often up to 345 µM), without a hit: top-dose activity change, negative = inhibition, hits mostly inhibitors; 200 tested, 70% active; AID 624160, 2012; further: potency means the concentration at half of the fitted maximal effect; nearly all actives have a fitted effect of over 80% in size
MLL CXXC FP-TR: qHTS Fluorescence Polarization (FP) Assay for Inhibitors of MLL CXXC domain - DNA interaction: Texas Red FP. shares compounds with CXXC DNA block. MLL CXXC-DNA binding, Texas Red fluorescence polarization. Potency, µM (highest dose often 345 µM), without a hit: at the highest dose activity change, negative = inhibition, usual class: inhibitors. 200 tested, 40% active. AID 624161, 2012; further: potency means the concentration at half of the fitted maximal effect; on the % scale 0 is the no-effect control and ±100 the full control effect; nearly all actives have a fitted effect of over 75% in size
MLL CXXC TRF: qHTS Fluorescence Polarization (FP) Assay for Inhibitors of MLL CXXC domain - DNA interaction: HTRF Assay; Potency, µM (top dose mostly 172 µM), for inactives: at the highest dose activity change, negative = inhibition, actives largely listed as inhibitors; 210 tested, 30% active; AID 624162, 2012; MLL CXXC-DNA binding, HTRF, biochemical; shares compounds with CXXC DNA block; further: on the % scale 0 is the no-effect control and ±100 the full control effect; nearly all actives have a fitted effect of over 80% in size
* hit, by the source's call; ! = not active in a repeat; [ ] = another dose, or the depositor's remark. Only some compounds are listed: those with a hit (about 0.26% of all), similar ones and a draw of the others. Unless noted, the call rests on the fitted dose curve; in most records, active means well fitted curve in the direction sought with a large enough effect; inconclusive means small, poorly fitted or top-dose-only effect, or another doubt; inactive means no such curve, though single readings can be large; an effect the other way counts as inactive or inconclusive.

CCn1c2ccc(OC)cc2c2nc3ccccc3nc21 was read as CXXC DNA block 13%, Epigenetic reg -2%, Menin MLL FP FL -21, Menin MLL FP TR -4% and Lamin A splicing -26%.
O=C1/C(=N\S(=O)(=O)c2cccs2)C([n+]2cccc(Cc3ccccc3)c2)=C([O-])c2ccccc21 was read as CXXC DNA block 25µM*, Epigenetic reg 9%, Menin MLL FP FL inconclusive, MLL CXXC Fl 142µM*, MLL CXXC FP-TR inconclusive and MLL CXXC TRF 69%.
COCCCNC(=S)NNC(=O)c1cc(Cl)c(O)c(Cl)c1 was read as CXXC DNA block inconclusive, Epigenetic reg -2%, Menin MLL FP FL -1 and MLL CXXC TRF 0%.
OC[C@@H]1OC(O)[C@@H](O)[C@H](O)[C@@H]1O (stereo partly drawn) was read as Menin MLL FP FL -5 and Menin MLL FP TR 5%.
Screening COC(=O)c1c(C)[nH]c(C)c1-c1ccc(C)cc1 returned CXXC DNA block inconclusive, Epigenetic reg 0%, Menin MLL FP FL 5, Menin MLL FP TR -1%, Lamin A splicing -8%, MLL CXXC Fl 18µM*, MLL CXXC FP-TR inconclusive and MLL CXXC TRF -8%.
For CCCC(=O)OC[C@@H](OC(=O)CCC)[C@@H](OC(=O)CCC)[C@H](Cn1c2nc(=O)[nH]c(=O)c-2nc2cc(C)c(C)cc21)OC(=O)CCC the results were CXXC DNA block inconclusive, Menin MLL FP FL inconclusive, Menin MLL FP TR -21%, MLL CXXC Fl 14µM*, MLL CXXC FP-TR inconclusive and MLL CXXC TRF 23%.
For CC1=NN(c2ccc(Cl)c(C(=O)O)c2)C(=O)/C1=C\c1ccc(-c2ccc(C(=O)O)cc2)o1 the results were CXXC DNA block inconclusive, Epigenetic reg 4%, Menin MLL FP FL 2, Menin MLL FP TR inconclusive, Lamin A splicing 22%[46 µM], MLL CXXC Fl 28µM*, MLL CXXC FP-TR 12% and MLL CXXC TRF -58%.
O=C(c1ccc(Nc2nccc(-c3cc4ccccc4s3)n2)cc1)N1CCC(N2CCCC2)CC1 was read as Menin MLL FP FL 5 and Menin MLL FP TR 42%.
`O=C(Nc1nc(-c2ccccn2)cs1)c1ncc(Cl)c(Cl)c1Cl` gave CXXC DNA block inconclusive, Epigenetic reg -1%, Menin MLL FP FL 5, Menin MLL FP TR 27% and Lamin A splicing inconclusive.
COc1ccccc1C1=Nn2c(nnc2-c2ccccc2O)SC1 was read as Menin MLL FP FL 3 and Menin MLL FP TR 57%.
For CC(=O)c1c(O)cccc1O the results were Menin MLL FP FL -1 and Menin MLL FP TR 9%.
For Cc1ccccc1NC(=O)c1cccc(S(=O)(=O)Nc2cccc(C(=O)O)c2)c1 the results were CXXC DNA block -3%, Menin MLL FP FL -2 and Menin MLL FP TR 27%.
Screening Cc1ccc(C(=O)Nc2ccccc2N2CCOCC2)c(C)c1 returned Epigenetic reg -2%.
For Cc1ccc(C(=O)Nc2ccc(S(=O)(=O)O)c3cc(S(=O)(=O)O)cc(S(=O)(=O)O)c23)cc1NC(=O)c1cccc(NC(=O)Nc2cccc(C(=O)Nc3cc(C(=O)Nc4ccc(S(=O)(=O)O)c5cc(S(=O)(=O)O)cc(S(=O)(=O)O)c45)ccc3C)c2)c1 the results were CXXC DNA block 7.9µM*, Epigenetic reg 2%, Menin MLL FP FL 11, Menin MLL FP TR 57%, Lamin A splicing inconclusive, MLL CXXC Fl 20µM*, MLL CXXC FP-TR 22µM*! and MLL CXXC TRF 4.9µM*.
For CC(C)C(=O)NC(c1cccc([N+](=O)[O-])c1)c1ccc2cccnc2c1O (stereo not drawn) the results were CXXC DNA block inconclusive, Menin MLL FP FL 1 and Menin MLL FP TR inconclusive.

Bioassay records: PubChem, National Center for Advancing Translational Sciences (NCATS)
